“And” between values parts separate entries of the source, which are not always exact repeats. Identical values can stand only once. The whole screen tested about 5,500 compounds, of which about 2,000 (36%) were called active. About 18% were inconclusive and are not listed. Cut-off read from the data, not from the text of the source: active = normalized growth mostly below about 0.91 (no sharp cut-off); inconclusive = no clear call, values can overlap the other calls; inactive = mostly above about 0.92. The list shows a part of the results.
Experiment: chemical genetic growth profiling, strain panel (AID 1159580);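 note: tested at 20 µM; growth read once vehicle control cultures reached saturation at 30 °C; 1 = growth at the plate median or of vehicle wells; lower values mean less growth of the strain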
Conditions: S. cerevisiae deletion strains, growth OD

Measured: normalized growth

CCOC(=O)[C@H](CCc1ccccc1)N[C@@H](C)C(=O)N1[C@H](C(=O)O)C[C@@H]2CCC[C@@H]21
inactive: locus YAL013W, strain DEP1, stronger effect = lower value 1.01 | locus YAL021C, strain ccr4, stronger effect = lower value 1.01 | locus YAL026C, strain drs2, stronger effect = lower value 0.985 | locus YAL030W, strain snc1, stronger effect = lower value 0.995 | locus YBL061C, strain skt5, stronger effect = lower value 0.984 | locus YBR009C, strain hhf1, stronger effect = lower value 0.995 | locus YBR021W, strain FUR4, stronger effect = lower value 1 | locus YBR023C, strain chs3, stronger effect = lower value 0.983 | locus YBR171W, strain sec66, stronger effect = lower value 0.971 | locus YBR229C, strain ROT2, stronger effect = lower value 1.01 | locus YBR231C, strain swc5, stronger effect = lower value 0.982 | locus YBR279W, strain paf1, stronger effect = lower value 0.979 | locus YCL011C, strain gbp2, stronger effect = lower value 0.981 | locus YCL016C, strain dcc1, stronger effect = lower value 0.985 | locus YCL029C, strain bik1, stronger effect = lower value 1.01 | locus YCL061C, strain MRC1, stronger effect = lower value 0.982 | locus YCL069W, strain vba3, stronger effect = lower value 0.977 | locus YCR088W, strain abp1, stronger effect = lower value 0.978 | locus YDL005C, strain med2, stronger effect = lower value 0.981 | locus YDL035C, strain GPR1, stronger effect = lower value 1.01 | locus YDL040C, strain nat1, stronger effect = lower value 0.981 | locus YDL074C, strain BRE1, stronger effect = lower value 1.02 | locus YDL101C, strain DUN1, stronger effect = lower value 1.01 | locus YDL134C, strain PPH21, stronger effect = lower value 1.01 | locus YDL185W, strain tfp1, stronger effect = lower value 0.998 | locus YDL192W, strain arf1, stronger effect = lower value 1.02 | locus YDR001C, strain nth1, stronger effect = lower value 0.978 | locus YDR069C, strain doa4, stronger effect = lower value 1.01 | locus YDR101C, strain arx1, stronger effect = lower value 1.01 | locus YDR137W, strain rgp1, stronger effect = lower value 0.946 | locus YDR150W, strain NUM1, stronger effect = lower value 1.01 | locus YDR159W, strain sac3, stronger effect = lower value 0.987 | locus YDR162C, strain NBP2, stronger effect = lower value 1.03 | locus YDR195W, strain ref2 0.97 | locus YDR297W, strain sur2, stronger effect = lower value 0.981 | locus YDR318W, strain mcm21, stronger effect = lower value 1.02 | locus YDR334W, strain swr1, stronger effect = lower value 0.978 | locus YDR335W, strain msn5, stronger effect = lower value 0.985 | locus YDR388W, stronger effect = lower value 1.01 | locus YDR392W, strain spt3, stronger effect = lower value 0.974 | locus YDR502C, strain sam2, stronger effect = lower value 1.01 | locus YEL003W, strain gim4, stronger effect = lower value 0.981 | locus YEL037C, strain rad23, stronger effect = lower value 0.982 | locus YEL061C, strain CIN8 (second series), stronger effect = lower value 0.98 | locus YEL061C, strain CIN8, stronger effect = lower value 1.01 | locus YER015W, strain faa2, stronger effect = lower value 0.989 | locus YER016W, strain bim1, stronger effect = lower value 0.993 | locus YER110C, stronger effect = lower value 1.01 | locus YER111C, strain swi4, stronger effect = lower value 0.976 | locus YER155C, strain BEM2 (second series), stronger effect = lower value 0.972 | locus YER155C, strain BEM2, stronger effect = lower value 1 | locus YER167W, strain BCK2, stronger effect = lower value 1.01 | locus YFR010W, strain ubp6, stronger effect = lower value 0.989 | locus YGL078C, strain dbp3, stronger effect = lower value 1.01 | locus YGL086W, strain mad1, stronger effect = lower value 1.02 | locus YGL167C, strain pmr1, stronger effect = lower value 0.979 | locus YGL173C, strain kem1, stronger effect = lower value 0.969 | locus YGL227W, strain vid30, stronger effect = lower value 0.979 | locus YGL240W, strain doc1, stronger effect = lower value 1 | locus YGL248W, strain PDE1, stronger effect = lower value 1.01 | locus YGL253W, strain hxk2, stronger effect = lower value 0.996 | locus YGR078C, strain PAC10, stronger effect = lower value 1.01 | locus YGR135W, strain pre9, stronger effect = lower value 1.02 | locus YGR229C, strain SMI1, stronger effect = lower value 1.01 | locus YGR252W, strain gcn5, stronger effect = lower value 1.03 | locus YHR013C, strain ard1, stronger effect = lower value 0.956 | locus YHR027C, strain rpn1, stronger effect = lower value 0.979 | locus YHR030C, strain SLT2, stronger effect = lower value 1 and 1.01 | locus YHR079C, strain IRE1 (second series), stronger effect = lower value 1.01 | locus YHR079C, strain IRE1, stronger effect = lower value 1 | locus YHR094C, strain hxt1, stronger effect = lower value 1.02 | locus YHR129C, strain ARP1, stronger effect = lower value 1.01 | locus YHR142W, strain chs7, stronger effect = lower value 0.971 | locus YHR200W, strain rpn10, stronger effect = lower value 1.02 | locus YIL066C, strain RNR3, stronger effect = lower value 1.01 | locus YIL073C, strain SPO22, stronger effect = lower value 1.07 | locus YIL125W, strain kgd1, stronger effect = lower value 1.03 | locus YIR030C, strain dcg1, stronger effect = lower value 1.02 | locus YJL092W, strain hpr5, stronger effect = lower value 0.981 | locus YJL095W, strain BCK1 (second series), stronger effect = lower value 0.985 | locus YJL095W, strain BCK1, stronger effect = lower value 1 and 0.991 | locus YJL115W, strain asf1, stronger effect = lower value 0.986 | locus YJL129C, strain trk1, stronger effect = lower value 0.987 | locus YJL134W, strain LCB3, stronger effect = lower value 1.01 | locus YJL154C, strain vps35, stronger effect = lower value 0.978 | locus YJL164C, strain tpk1, stronger effect = lower value 0.995 | locus YJL166W, strain qcr8, stronger effect = lower value 0.99 | locus YJL168C, strain set2, stronger effect = lower value 1.02 | locus YJL187C, strain SWE1 (second series), stronger effect = lower value 1.01 | locus YJL187C, strain SWE1, stronger effect = lower value 0.985 | locus YJR043C, strain POL32, stronger effect = lower value 1.01 | locus YJR066W, strain TOR1, stronger effect = lower value 0.955

Reference: PubChem BioAssay AID1159580 (chemical genetic matrix, 2015)
